Hit rate of the full screen: of about 340,000 compounds, about 6,900 (2%) were called active. Only a selection was taken, and actives are over-represented in it overall. Values without a mark were called inactive. Rule as the data show it: active = inhibition above about 30%; inactive = below that, where a call was filed.
target: D(2) dopamine receptor (Homo sapiens) (UniProt P14416); assay: HTS Assay for Allosteric Antagonists of the Human D2 Dopamine Receptor: Primary Screen for Antagonists; details: HEK293 TREx D2 cells, calcium flux, dopamine EC80; at 10 µM; hits give high values; also: 0% is about no effect
Sequence (P14416 whole entry, looked up): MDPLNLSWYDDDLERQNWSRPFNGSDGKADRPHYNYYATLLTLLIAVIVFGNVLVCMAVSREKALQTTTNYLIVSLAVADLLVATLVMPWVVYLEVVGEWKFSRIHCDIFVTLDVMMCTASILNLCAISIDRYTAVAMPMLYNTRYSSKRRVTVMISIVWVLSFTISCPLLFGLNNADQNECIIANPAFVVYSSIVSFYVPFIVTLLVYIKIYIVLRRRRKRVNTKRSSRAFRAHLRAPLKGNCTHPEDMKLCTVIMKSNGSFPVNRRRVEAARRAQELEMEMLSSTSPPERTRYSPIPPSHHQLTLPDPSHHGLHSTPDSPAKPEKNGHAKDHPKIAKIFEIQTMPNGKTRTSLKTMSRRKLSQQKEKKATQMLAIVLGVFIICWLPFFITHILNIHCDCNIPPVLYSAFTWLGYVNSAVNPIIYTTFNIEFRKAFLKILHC
Summary of the method: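 Read-out: kinetic calcium fluorescence (1 cycle/s) in inducible HEK293 T-REx D2 cells after an EC80 dopamine addition that followed 180 s compound preincubation. Loss of the dopamine response indicates antagonism.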

Row | Compound | inhibition
1 | CCCn1c(N)c(C(=O)CSc2nc3ccccc3c(=O)n2-c2ccc(OC)cc2)c(=O)[nH]c1=O | 33.2% (active)
2 | O=C(CCc1ccc(S(=O)(=O)N2CCOCC2)cc1)Nc1ccc2ccccc2c1 | -58.3%
3 | COc1ccc(C)cc1NC(=O)CSc1nnc2ccc(-c3ccccn3)nn12 | 24.5%
4 | Cc1nnc(SCC(=O)N/N=C/c2cn(-c3ccccc3)nc2-c2ccc(F)cc2)n1-c1ccccc1 | -8.35%
5 | CCOC(=O)N1CCN(S(=O)(=O)c2ccc3c(c2)C(C)C(=O)N3)CC1 (stereo not drawn) | -7.55%
6 | COc1ccc(S(=O)(=O)N2CCOCC2)cc1NC(=O)CC1CC2CCC1C2 (stereo not drawn) | -10.8%
7 | Fc1ccc(N2CCN(Cc3cnc(Oc4ccc(Br)cc4)s3)CC2)cc1 | 14.3%
8 | CNC(=O)NC(=O)C(C)N1CCN(C/C=C/c2ccccc2)CC1 (stereo not drawn) | 33.5% (active)
9 | Cc1nnsc1C(=O)N/N=C/c1ccccc1Cl | -8.27%
10 | CCN(C(=O)COC(=O)c1c(C)nn(-c2ccccc2)c1Cl)c1c(N)n(Cc2ccccc2)c(=O)[nH]c1=O | -3.1%
11 | COc1ccc(-c2sc3ccc(OC)cc3c2C#Cc2ccccn2)cc1 | -2.01%
12 | O=C(C1CCN(Cc2ccc(Cl)cc2)CC1)N1CCN(Cc2ccc3c(c2)OCO3)CC1 | -7.43%
13 | N#CCCN(C(=O)COC(=O)C1CCN(c2ccc(C(F)(F)F)cn2)CC1)c1ccc(F)cc1 | 5.59%
14 | CC(C)(C)Nc1c(N)c(=O)oc2ccccc12 | 33.7% (active)
15 | CSc1ccccc1C(=O)OCC(=O)N1CCN(C(C)=O)CC1 | 0.24%
16 | CC(=C/c1ccccc1)/C=N/NC(=O)c1cc(C)oc1C | 36.9% (active)
17 | CCOc1ccc(NC(=O)CN(C)C(=O)c2cccc(S(=O)(=O)N3CCCC3)c2)cc1OCC | -1.88%
18 | CCOc1ccc(S(=O)(=O)N2CCCCC2)cc1NC(=O)CN1CCCC1c1cccs1 (stereo not drawn) | 19.6%
19 | CSc1ncccc1C(=O)Nc1ccc2c(c1)OCO2 | -3.04%
20 | O=[N+]([O-])c1ccccc1Nc1ccc(O)cc1 | 48.5% (active)
21 | Cc1ccc(S(=O)(=O)NCCN2CCOCC2)cc1C | -3.48%
22 | CC(=O)Nc1ccc(NC(=O)COC(=O)c2ccccc2C(=O)c2ccccc2)cc1 | 11.9%
23 | CC(C)Cn1c(N2CCN(C(=O)/C=C/c3ccccc3)CC2)nc2ccccc21 | -10.5%

Source: PubChem BioAssay AID485344 (National Center for Advancing Translational Sciences (NCATS), 2010)
